Key:
Format in all cases: functional
Plasmodium falciparum [1] = test: GSK_TCMDC: Inhibition of Plasmodium falciparum 3D7 in whole red blood cells, using parasite LDH activity as an index of growth. Test compounds present at 2uM
Plasmodium falciparum [2] = test: GSK_TCMDC: Inhibition of Plasmodium falciparum Dd2 in whole red blood cells, using parasite LDH activity as an index of growth. Test compounds present at 2uM
HepG2 = test: GSK_TCMDC: Percent inhibition of human HepG2 cell line. Test compounds present at 10uM.

SMILES	Inhibition (Plasmodium falciparum [1]) [%]	Inhibition (Plasmodium falciparum [2]) [%]	Inhibition (HepG2) [%]
O=C(/C=C/c1ccc(Br)cc1)NCCCCCN1CCC(c2c[nH]c3ccccc23)CC1	99	19	73
COC1(C)Oc2ccc3cccc([N+](=O)[O-])c3c2C1=O (centres undefined)	98	0	3
CN(c1ccc(NC(=O)Nc2cc(C(C)(C)C)on2)cc1)c1ccnc(NCCN2CCOCC2)n1.O=C(O)C(F)(F)F	95	18	51
COc1ccccc1C1CCN(C2CCC(NC(=O)/C=C/c3ccc(C(F)(F)F)cc3F)CC2)CC1 (centres undefined)	95	2	63
COc1cc(CCOc2c(C)nc(N)nc2N)cc(OC)c1OC.Cl	93	0	59
COc1ccc(CNCCCCCCNCc2ccc(OC)c3ccccc23)c2ccccc12.Cl	100	49	100
COc1cccc(CN2CCCN(Cc3cccc(NC(=O)c4ccc(Cl)c(Cl)c4)c3)CC2)c1.O=C(O)C(F)(F)F	89	11	26
N#Cc1ccc2[nH]cc(-c3cn4cc(SC5CCCC5)ccc4n3)c2c1	92	21	1
CC(C)Cn1c(Sc2ccc(C#N)c([N+](=O)[O-])c2)nnc1-c1cccc(Cl)c1	98	95	24
CCOc1ccccc1CNc1nccc(NCc2ccc(Cl)cc2Cl)n1	83	58	26
CCC(C)NS(=O)(=O)c1ccc2nc(Nc3ccc(C)c(Cl)c3)n(C(C)C(C)C)c2c1 (centres undefined)	98	98	22
COc1cc(Cc2cnc(N)nc2N)ccc1OCc1ccc(F)c(F)c1	90	31	10
COc1cc2nc(NC3CCN(Cc4ccccc4)CC3)nc(N)c2cc1OC	100	30	27
O=C(Nc1ccc(Cl)c(C(F)(F)F)c1)c1ccc(Cl)c([N+](=O)[O-])c1	87	18	20
COc1ccc2nccc([C@@H](O)CN3CCC(NCc4ccc5nsnc5c4)CC3)c2c1.O=C(O)C(=O)O	95	64	12
Cl.O=C(Nc1ccc(C(=O)Nc2ccc(C3=NCCN3)cc2)cc1)Nc1ccc(C2=NCCN2)cc1	94	95	0
CC1CN(Cc2cccc(F)c2)CCN1c1ccc(NC(=O)c2cccs2)cc1.O=C(O)C(F)(F)F (centres undefined)	96	96	0
COc1ccc(C=NN=c2cc(C)[nH]c3c(C)cccc23)c2ccccc12	100	98	3
Cn1nccc1C(=O)NCCNCc1ccc(-c2cccc(-c3nc4cc(C(F)(F)F)ccc4[nH]3)c2)cc1.O=C(O)C(F)(F)F	100	99	51
O=C(N[C@@H](CC1CCCCC1)C(=O)NCc1cccc(C(F)(F)F)c1)c1ccc(O)c(-c2ccc(Cl)c(Cl)c2)c1	98	100	0
Cc1cccc2nc(-c3cccc(-c4ccc(NC(=O)C5CCN(C)CC5)cc4)c3)[nH]c12	100	100	16
COc1cccc(-c2cccc(-c3ccc(NC(=O)c4ccc([N+](=O)[O-])o4)cc3)n2)c1	97	94	98
O=C(O)C(F)(F)F.OCC1CCN(Cc2cccc(-c3cccc(-c4nc5cc(C(F)(F)F)ccc5[nH]4)c3)c2)CC1	100	100	24
CCC(NCc1ccc(-c2cncc(C(=O)NCC(C)C)c2)cc1)c1ccccc1.O=C(O)C(F)(F)F (centres undefined)	86	8	14
CCNc1cc(C(=O)N[C@@H](Cc2ccccc2)[C@H](O)CNC(CC)c2cccc(Cl)c2)cc(N2CCCC2=O)c1.Cl (some centres undefined)	97	99	12
COc1cc2c(cc1OC)CC(NCCCCCCNCCc1ccc(Cl)cc1)CC2.Cl (centres undefined)	98	0	50
CCNCc1ccc(-c2cc3ncnc(Nc4ccc(OCc5cccc(F)c5)c(Cl)c4)c3s2)[nH]1	100	74	22
Cc1cc(N[C@@H](CC(C)C)C(=O)NC2CCCC2)nc(NCc2ccccc2C)n1.O=C(O)C(F)(F)F	98	44	2
